Experimental data taken from the supplement of paper PMC11732987, “Enantioselective OTUD7B fragment discovery through chemoproteomics screening and high-throughput optimisation” (Communications Chemistry, 2025).

Assays:
Test in all cases: log2 ratio of Biotin-Ahx-Ub-VS probe labelling (fragment/DMSO); higher = less target engagement (more negative = stronger competition), active = hit call of the paper (q ≤ 0.05, log2 ratio ≤ -1)
Conditions in all cases: compound concentration: 200 uM; treatment time: 3 h
[1] = molecular target: USP34 (UniProt Q70CQ2)
USP34, sequence (Q70CQ2 whole entry, the tested form may be a part): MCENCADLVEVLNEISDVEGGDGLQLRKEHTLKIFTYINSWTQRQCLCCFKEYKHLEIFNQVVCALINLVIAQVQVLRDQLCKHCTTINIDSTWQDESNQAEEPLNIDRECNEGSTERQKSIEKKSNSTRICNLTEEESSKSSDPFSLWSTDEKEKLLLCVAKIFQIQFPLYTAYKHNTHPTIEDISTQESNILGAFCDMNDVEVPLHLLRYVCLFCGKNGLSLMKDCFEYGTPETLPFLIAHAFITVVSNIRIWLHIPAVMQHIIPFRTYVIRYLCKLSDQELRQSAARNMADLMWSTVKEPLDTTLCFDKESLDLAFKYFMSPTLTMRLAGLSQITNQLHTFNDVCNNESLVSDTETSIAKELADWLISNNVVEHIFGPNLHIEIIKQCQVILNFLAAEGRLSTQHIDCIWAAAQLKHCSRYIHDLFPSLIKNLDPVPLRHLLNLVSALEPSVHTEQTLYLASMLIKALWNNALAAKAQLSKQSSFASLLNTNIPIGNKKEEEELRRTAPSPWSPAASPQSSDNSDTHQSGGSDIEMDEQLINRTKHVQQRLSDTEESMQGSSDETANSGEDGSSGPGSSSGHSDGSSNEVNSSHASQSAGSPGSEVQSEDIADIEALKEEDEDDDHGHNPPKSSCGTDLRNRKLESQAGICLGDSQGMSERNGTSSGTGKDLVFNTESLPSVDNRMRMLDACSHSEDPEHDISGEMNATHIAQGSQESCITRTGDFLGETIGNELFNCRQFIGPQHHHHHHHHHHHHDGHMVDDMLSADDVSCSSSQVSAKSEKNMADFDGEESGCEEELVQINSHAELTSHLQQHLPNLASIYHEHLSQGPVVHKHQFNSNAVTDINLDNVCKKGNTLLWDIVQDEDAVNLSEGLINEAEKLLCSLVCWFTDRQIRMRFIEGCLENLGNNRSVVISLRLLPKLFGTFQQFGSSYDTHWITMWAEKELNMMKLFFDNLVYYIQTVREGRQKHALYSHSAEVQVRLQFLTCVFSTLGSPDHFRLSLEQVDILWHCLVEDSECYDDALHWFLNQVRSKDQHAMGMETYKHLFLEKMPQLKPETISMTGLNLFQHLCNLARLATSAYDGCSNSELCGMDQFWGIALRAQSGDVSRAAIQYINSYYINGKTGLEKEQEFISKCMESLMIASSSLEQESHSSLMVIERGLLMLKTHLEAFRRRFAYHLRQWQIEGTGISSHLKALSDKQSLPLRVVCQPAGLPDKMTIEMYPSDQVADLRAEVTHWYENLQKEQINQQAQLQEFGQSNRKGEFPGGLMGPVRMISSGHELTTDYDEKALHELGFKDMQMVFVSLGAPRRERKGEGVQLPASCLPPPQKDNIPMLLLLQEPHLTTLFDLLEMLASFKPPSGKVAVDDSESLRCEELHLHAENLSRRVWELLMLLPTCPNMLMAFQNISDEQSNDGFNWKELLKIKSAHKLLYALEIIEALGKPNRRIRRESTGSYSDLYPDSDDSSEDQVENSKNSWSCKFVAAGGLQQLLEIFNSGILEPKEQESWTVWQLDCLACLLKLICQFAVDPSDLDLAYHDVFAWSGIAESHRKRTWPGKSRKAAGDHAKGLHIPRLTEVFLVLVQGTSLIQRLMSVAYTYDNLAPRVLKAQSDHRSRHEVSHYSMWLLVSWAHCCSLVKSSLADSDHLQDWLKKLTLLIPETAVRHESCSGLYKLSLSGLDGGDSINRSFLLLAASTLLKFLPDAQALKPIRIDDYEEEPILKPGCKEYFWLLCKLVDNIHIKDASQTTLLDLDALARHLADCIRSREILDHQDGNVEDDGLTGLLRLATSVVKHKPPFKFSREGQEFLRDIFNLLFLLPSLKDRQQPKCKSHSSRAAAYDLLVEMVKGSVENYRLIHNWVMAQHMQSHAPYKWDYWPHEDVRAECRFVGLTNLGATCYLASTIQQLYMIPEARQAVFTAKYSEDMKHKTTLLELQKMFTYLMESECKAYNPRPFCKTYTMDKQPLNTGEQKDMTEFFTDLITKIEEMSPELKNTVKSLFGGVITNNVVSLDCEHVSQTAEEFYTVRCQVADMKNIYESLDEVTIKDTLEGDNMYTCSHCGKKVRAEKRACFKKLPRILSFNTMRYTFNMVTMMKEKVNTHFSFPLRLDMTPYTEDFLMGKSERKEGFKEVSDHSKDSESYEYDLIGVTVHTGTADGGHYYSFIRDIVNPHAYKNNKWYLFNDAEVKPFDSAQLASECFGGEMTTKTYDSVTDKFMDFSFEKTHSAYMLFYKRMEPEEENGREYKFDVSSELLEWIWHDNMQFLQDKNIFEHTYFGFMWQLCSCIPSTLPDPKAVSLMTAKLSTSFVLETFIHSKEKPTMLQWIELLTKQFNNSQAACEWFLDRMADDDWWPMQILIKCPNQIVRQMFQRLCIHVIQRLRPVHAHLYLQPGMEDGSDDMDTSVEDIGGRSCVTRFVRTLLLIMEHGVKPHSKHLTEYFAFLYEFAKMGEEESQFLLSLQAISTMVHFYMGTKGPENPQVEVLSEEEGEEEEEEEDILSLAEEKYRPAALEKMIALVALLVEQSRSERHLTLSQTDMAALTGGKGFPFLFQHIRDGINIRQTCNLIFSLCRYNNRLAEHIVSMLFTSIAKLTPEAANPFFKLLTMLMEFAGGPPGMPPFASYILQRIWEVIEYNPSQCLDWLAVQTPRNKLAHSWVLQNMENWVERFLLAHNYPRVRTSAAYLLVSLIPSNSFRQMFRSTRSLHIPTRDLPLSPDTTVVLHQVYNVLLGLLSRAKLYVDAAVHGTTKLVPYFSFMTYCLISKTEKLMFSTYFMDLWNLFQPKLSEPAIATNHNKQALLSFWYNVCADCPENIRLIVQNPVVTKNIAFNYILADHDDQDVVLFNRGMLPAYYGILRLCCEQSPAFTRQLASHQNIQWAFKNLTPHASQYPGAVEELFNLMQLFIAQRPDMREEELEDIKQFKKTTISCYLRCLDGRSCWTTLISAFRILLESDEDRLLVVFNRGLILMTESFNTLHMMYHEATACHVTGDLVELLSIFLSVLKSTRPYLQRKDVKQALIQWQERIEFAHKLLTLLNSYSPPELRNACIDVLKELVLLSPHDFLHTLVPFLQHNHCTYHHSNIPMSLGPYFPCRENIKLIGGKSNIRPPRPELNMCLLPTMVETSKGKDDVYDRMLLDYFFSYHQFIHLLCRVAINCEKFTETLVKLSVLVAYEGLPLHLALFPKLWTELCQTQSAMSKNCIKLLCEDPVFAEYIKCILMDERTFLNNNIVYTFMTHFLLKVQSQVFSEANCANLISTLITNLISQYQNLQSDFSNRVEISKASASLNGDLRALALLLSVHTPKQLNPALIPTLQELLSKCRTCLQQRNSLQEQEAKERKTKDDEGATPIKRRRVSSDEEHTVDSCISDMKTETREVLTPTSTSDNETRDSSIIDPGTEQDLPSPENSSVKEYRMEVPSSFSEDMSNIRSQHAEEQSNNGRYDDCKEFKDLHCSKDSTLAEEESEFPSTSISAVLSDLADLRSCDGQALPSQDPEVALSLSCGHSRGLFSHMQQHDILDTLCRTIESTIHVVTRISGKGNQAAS
Procedure, shortened: (§1)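 Labelling with Biotin-Ahx-Ub-VS (0.5 µM final, 1 h) followed a 3 h triplicate treatment of HEK293T lysate (495 µg per sample, Tris/CHAPS/IGEPAL buffer with protease inhibitors) with fragment at 200 µM or vehicle. Labelled DUBs were NeutrAvidin-enriched, digested with LysC and trypsin, and run by diaPASEF LC-MS/MS. The values, average log2 fragment/vehicle ratios by unpaired t-test, come from global-median-normalised Spectronaut label-free quantities. Proteins with ≥2 unique peptides were used.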

[2] = molecular target: T1, USP36 (UniProt Q9P275)
T1 sequence (whole entry): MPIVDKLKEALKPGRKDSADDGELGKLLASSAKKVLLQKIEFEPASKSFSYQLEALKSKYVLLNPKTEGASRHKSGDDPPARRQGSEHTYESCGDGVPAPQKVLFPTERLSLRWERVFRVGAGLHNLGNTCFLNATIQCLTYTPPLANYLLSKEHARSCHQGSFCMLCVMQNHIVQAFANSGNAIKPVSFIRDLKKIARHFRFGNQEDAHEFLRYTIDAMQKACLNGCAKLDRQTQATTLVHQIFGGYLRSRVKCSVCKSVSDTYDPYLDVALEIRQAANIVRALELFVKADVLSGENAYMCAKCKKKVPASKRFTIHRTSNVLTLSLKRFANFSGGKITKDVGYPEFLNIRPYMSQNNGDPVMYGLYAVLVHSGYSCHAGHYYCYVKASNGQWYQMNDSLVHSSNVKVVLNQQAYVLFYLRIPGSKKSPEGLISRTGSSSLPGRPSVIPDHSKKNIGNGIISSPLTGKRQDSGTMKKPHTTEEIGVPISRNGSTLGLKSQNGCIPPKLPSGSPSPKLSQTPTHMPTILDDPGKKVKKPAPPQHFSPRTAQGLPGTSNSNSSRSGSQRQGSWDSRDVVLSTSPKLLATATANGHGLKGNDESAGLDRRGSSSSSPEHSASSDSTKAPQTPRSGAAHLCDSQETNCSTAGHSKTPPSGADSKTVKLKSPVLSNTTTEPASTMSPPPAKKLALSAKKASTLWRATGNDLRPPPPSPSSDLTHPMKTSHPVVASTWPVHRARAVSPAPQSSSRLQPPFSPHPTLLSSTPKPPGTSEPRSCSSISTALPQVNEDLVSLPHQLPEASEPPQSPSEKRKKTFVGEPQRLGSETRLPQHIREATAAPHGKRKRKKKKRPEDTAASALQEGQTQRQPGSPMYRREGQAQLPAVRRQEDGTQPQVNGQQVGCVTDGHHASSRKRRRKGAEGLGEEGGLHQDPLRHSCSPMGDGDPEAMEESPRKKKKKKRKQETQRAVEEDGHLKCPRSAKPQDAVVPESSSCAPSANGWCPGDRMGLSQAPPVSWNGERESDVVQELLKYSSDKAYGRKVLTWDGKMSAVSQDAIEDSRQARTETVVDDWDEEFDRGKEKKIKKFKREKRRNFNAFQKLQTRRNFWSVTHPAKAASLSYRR
Procedure, shortened: as §1

[3] = molecular target: T2, USP38 (UniProt Q8NB14)
T2 sequence (whole entry): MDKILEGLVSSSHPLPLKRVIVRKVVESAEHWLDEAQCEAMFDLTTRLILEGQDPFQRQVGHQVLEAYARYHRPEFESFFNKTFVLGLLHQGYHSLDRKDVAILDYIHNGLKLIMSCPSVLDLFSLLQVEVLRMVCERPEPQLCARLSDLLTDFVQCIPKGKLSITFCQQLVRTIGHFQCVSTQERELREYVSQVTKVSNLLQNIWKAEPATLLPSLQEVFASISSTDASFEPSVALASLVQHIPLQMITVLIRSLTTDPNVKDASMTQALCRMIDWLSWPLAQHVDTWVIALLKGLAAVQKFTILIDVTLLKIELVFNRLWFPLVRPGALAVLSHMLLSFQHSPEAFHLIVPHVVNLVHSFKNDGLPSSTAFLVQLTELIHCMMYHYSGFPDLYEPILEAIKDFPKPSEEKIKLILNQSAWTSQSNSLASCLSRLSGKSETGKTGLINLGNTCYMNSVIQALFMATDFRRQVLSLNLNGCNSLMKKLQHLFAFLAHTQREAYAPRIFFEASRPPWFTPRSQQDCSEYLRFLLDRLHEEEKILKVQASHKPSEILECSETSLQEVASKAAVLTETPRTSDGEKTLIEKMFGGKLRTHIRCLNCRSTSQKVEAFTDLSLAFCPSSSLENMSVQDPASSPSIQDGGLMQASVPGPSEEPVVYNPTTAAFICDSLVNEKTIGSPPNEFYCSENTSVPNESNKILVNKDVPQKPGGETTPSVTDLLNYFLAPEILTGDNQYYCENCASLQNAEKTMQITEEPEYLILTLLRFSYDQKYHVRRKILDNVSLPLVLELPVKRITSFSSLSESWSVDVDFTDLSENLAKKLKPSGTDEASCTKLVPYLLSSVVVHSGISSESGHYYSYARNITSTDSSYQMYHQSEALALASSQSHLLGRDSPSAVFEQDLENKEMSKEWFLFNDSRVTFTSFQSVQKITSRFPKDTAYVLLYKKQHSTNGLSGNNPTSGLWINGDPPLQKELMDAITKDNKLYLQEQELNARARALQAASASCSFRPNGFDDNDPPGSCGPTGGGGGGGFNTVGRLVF
Procedure, shortened: as §1

[4] = molecular target: T3, USP39 (UniProt Q53GS9)
T3 sequence (whole entry): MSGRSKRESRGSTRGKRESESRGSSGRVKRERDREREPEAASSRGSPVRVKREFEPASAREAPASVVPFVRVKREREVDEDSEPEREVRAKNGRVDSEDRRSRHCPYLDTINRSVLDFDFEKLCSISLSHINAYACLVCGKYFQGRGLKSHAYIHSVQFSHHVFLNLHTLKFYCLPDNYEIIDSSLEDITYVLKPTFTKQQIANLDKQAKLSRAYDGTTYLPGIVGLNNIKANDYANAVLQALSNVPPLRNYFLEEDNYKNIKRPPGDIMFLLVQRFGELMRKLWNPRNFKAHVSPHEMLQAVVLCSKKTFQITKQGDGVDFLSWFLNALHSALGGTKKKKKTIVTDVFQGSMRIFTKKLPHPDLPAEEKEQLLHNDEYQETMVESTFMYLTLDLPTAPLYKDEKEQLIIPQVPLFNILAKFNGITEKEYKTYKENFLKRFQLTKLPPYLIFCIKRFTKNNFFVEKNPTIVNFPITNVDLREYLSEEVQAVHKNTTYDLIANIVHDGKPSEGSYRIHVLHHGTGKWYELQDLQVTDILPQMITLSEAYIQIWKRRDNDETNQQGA
Procedure, shortened: as §1

[5] = molecular target: T4, USP4 (UniProt Q13107)
T4 sequence (whole entry): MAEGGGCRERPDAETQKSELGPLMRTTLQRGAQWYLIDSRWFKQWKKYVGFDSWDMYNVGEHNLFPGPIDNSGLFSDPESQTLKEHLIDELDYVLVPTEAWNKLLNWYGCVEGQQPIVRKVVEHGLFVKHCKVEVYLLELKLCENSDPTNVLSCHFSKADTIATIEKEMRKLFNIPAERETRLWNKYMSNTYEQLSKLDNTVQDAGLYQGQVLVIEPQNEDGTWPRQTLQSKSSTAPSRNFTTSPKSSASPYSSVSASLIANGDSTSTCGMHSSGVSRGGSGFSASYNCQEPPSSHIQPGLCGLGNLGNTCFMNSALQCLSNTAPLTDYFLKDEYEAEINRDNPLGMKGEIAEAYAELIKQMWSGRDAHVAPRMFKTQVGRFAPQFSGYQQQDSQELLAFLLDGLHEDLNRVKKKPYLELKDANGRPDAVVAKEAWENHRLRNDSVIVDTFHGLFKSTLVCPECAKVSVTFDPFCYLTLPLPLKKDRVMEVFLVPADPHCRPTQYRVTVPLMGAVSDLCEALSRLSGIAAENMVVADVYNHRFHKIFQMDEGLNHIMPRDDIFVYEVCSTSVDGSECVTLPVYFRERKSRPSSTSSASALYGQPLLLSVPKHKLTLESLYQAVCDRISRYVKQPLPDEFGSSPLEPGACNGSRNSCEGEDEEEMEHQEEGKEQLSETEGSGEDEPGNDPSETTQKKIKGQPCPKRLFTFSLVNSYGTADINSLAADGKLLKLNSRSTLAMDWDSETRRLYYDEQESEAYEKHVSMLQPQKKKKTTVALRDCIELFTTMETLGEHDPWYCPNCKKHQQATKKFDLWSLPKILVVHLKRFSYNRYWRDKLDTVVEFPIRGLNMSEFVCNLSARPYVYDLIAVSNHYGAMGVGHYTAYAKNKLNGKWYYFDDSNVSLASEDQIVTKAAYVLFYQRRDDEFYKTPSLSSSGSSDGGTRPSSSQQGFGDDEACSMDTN
Procedure, shortened: as §1

Measured: log2 ratio of Biotin-Ahx-Ub-VS probe labelling

CC(C)n1nccc1NC(=O)CCl
inactive: [1] -0.109 | [2] -0.0105 | [3] -0.0818 | [4] -0.252 | [5] -0.0708
